In the library only some 6.3% were active in any assay of this set; here they are far more common.
tim10-1 inh: growth inhibitors of tim10-1 mutant yeast, primary screen, luminescence, uHTS | S. cerevisiae tim10-1 ts strain growth, BacTiter-Glo, 24 h | inhibition, % at 20 µM | hit rate 2.2% among 330,000 | AID 463190, 2010;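 active means inhibition of at least 40%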;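 further: mutant grown at 25 °C; 0% = DMSO wells with yeast and 100% = wells holding no yeast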
TIM10 inh: growth inhibitors of isogenic TIM10 control yeast, primary screen, counter-screen for tim10-1 yeast inhibitor project, luminescence, uHTS | S. cerevisiae TIM10 strain growth, BacTiter-Glo luminescence, 24 h | inhibition, % at 10 µM | hit rate 1.4% among 330,000;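 active means inhibition of 40% or more at the single tested concentration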;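 further: wild-type TIM10 isogenic control strain grown at permissive 25 °C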
Mdm2-MdmX inh: inhibitors of human Mdm2-MdmX association, primary screen, cell-based, luminescence, split luciferase, SaOS-2, uHTS | Protein Mdm4 (Homo sapiens) + E3 ubiquitin-protein ligase Mdm2 (Homo sapiens), … | SaOS-2 split-luciferase Mdm2/MdmX complementation | inhibition, % at 8 µM | hit rate 3% among 330,000 | AID 485346, 2010;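 active means inhibition of at least 50% at 8 µM in the primary screen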
Target sequence (O15151 whole entry, looked up): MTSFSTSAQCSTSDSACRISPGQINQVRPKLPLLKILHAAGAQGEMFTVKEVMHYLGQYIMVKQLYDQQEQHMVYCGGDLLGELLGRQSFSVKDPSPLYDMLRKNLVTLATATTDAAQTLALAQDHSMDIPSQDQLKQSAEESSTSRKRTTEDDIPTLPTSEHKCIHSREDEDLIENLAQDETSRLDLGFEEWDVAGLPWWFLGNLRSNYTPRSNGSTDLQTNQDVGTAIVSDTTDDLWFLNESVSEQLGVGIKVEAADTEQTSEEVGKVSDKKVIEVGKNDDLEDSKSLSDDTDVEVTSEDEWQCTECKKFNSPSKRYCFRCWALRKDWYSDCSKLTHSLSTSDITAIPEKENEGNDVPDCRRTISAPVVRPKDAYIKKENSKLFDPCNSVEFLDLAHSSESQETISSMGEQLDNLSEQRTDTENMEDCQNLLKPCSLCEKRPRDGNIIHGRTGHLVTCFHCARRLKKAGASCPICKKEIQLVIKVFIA
Target sequence (Q00987 whole entry, looked up): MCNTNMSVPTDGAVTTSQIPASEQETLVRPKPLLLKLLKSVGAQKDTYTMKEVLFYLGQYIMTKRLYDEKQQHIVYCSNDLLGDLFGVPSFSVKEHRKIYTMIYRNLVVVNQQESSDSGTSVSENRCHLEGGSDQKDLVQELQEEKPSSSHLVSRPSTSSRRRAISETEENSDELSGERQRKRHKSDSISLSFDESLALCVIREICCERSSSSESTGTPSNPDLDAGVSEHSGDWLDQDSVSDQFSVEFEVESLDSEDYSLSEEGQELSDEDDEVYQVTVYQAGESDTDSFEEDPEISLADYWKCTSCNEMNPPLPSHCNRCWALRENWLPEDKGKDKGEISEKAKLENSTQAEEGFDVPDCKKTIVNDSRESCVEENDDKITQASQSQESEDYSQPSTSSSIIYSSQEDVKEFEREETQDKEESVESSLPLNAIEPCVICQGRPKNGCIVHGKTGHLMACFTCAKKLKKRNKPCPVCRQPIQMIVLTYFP
tim23-1 inh: growth inhibitors of tim23-1 mutant yeast, primary screen, luminescence, uHTS. S. cerevisiae tim23-1 growth, BacTiter-Glo luminescence, 24 h. inhibition, % at 20 µM. hit rate 1.3% among 330,000;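 active means growth inhibition of the mutant yeast at or above 50%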;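 further: temperature-sensitive mutant grown at 25 °C; plate controls were DMSO-treated mutant yeast for no effect and medium wells lacking yeast for full effect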
MPTP block: mitochondrial permeability transition pore inhibitors, primary screen, biochemical, isolated mouse mitochondria, absorbance | hit rate 1.4% among 360,000 | inhibition, % at 10 µM | AID 602449, 2012 | Ca2+ swelling absorbance, 30 min;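 active means inhibition of 50% or more, scaled per plate between neutral and stimulator controls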;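 further: 0% = DMSO wells given calcium and 100% = 1 mM EGTA wells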
Mdm2 MdmX conf: Mdm2-MdmX complex disruptors, retested hits, confirmation, luminescence, single concentration. shares compounds with Mdm2-MdmX inh. Mdm2-MdmX binding, luminescent assay. inhibition, % at 8 µM. hit rate 55% among 10,000; in the data active means inhibition above about 40%
Full FLuc ctr: full-length luciferase signal inhibition, confirmation, counter-screen for Mdm2/MdmX interaction inhibitor project, cell-based, single concentration, SaOS-2 | shares compounds with Mdm2-MdmX inh | SaOS-2 full-length luciferase counterscreen, luminescence | inhibition, % at 8 µM | hit rate 77% among 6,200 | AID 504607, 2011;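 active means mean inhibition at 8 µM reaching about 37%, which flags the compound as non-specific, limit read from the data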;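 further: p53-null SaOS-2 cells with luciferase driven by a doxycycline-inducible promoter; compound on cells about two nights before reading with doxycycline added after day one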
An asterisk follows results filed as active; x = no result given.

SMILES	tim10-1 inh	TIM10 inh	Mdm2-MdmX inh	tim23-1 inh	MPTP block	Mdm2 MdmX conf	Full FLuc ctr
COc1ccc(OCC(=O)Nc2ccccc2-c2ccccc2)cc1	28.8	21.3	52.7*	18.2	-3.9	59.4*	62.1*
COc1ccc(-c2cnc3c(NC=O)cc(-c4ccccc4OC)cn23)cc1OC	x	x	x	x	-2.3	x	x
O=C(CCn1c(=S)[nH]c2cc3c(cc2c1=O)OCO3)NCCc1ccccc1Cl	x	x	x	x	0.9	x	x
Oc1ccc(CNc2ccc(F)cc2)c2cccnc12	15.3	-1.3	85.5*	-20.7	1.4	80.2*	36.0
O=C(N=Nc1c(O)[nH]c2ccccc12)c1cc(NS(=O)(=O)c2cccs2)cc(NS(=O)(=O)c2cccs2)c1	11.2	-8.0	77.0*	-21.5	7.0	30.8	79.9*
CCCNC(=O)C1(C)CCN1C(=O)c1ccc(C(C)(C)C)cc1 (centres undefined)	x	x	x	x	-0.9	x	x
CC1(c2nnnn2Cc2ccccc2)CCC(=O)N1CCc1ccc(O)cc1 (centres undefined)	x	x	x	x	0.8	x	x
COc1ccc(CC(N)c2csc(NC(=O)c3cc(C(C)(C)C)nn3Cc3ccccc3)n2)cc1 (centres undefined)	x	x	x	x	4.2	x	x
Cc1c(C(=O)OCC(=O)Nc2ccc(S(N)(=O)=O)cc2)oc2c1ccc1ccccc12	4.7	3.5	52.3*	-2.5	0.2	23.0	x
Cc1cccc(C)c1NC(=O)c1ccc(-c2ccc(Cl)cc2Cl)o1	28.1	18.7	55.7*	39.0	-1.5	45.7*	44.8*
Oc1ccc(CNc2ccccc2)c2cccnc12	25.6	4.9	85.9*	-28.4	5.6	44.0*	50.9*
CCn1c(=O)cc(SCC(=O)N2CCN(c3ccccc3OC)CC2)c2ccccc21	17.1	15.5	62.2*	20.7	-1.2	37.4	x
Cc1cccc(-c2n[nH]nc2C2=CC(=O)CC(C)(C)C2)c1	x	x	x	x	-0.5	x	x
CCCCC(=O)Nc1ccc(NC(=S)NC(=O)CC)cc1OC	25.8	1.0	-9.8	17.9	-2.2	x	x
CCOC(=O)c1c(NC(=O)c2c(-c3ccccc3)noc2C)sc(C)c1-c1ccccc1	-17.9	-4.7	100.1*	-4.8	7.0	93.3*	51.5*
CCCCn1c(=O)[nH]c(=O)c2c1nc(-c1ccc(-c3ccccc3)cc1)n2C	13.8	3.7	62.3*	7.9	0.6	35.4	94.4*
COc1ccc(CNC(=O)Nc2nc(C(N)Cc3ccc(C(F)(F)F)cc3)cs2)cc1 (centres undefined)	x	x	x	x	4.2	x	x
CCc1nc2c(OCCC3CCCCC3)cccn2c1N(C=O)Cc1ccccc1	x	x	x	x	0.5	x	x
C[C@@H]1CN([C@H](C)CO)C(=O)CCCn2nncc2CO[C@H]1CN(C)Cc1cccc(C(F)(F)F)c1	x	x	x	x	-1.6	x	x
O=C(COc1ccc(Oc2ccccc2)cc1)NCc1cn2ccccc2n1	-0.8	4.8	56.0*	20.4	2.0	56.6*	73.0*
Cc1cc(C)n(-c2nc(NCCCN(C)C)c3c4c(sc3n2)CCCC4)n1	14.2	-4.8	54.1*	-29.8	-4.3	29.6	x
COc1ccc(NC(=O)C2Cc3c(-c4ccncc4)ccnc3O2)cc1OC (centres undefined)	x	x	x	x	-2.5	x	x
COC(=O)c1c(NC(=O)CN2CCC3(O)CCCCC3C2c2ccc(F)cc2)sc(C)c1C (centres undefined)	36.1	18.0	53.3*	38.1	-1.8	26.8	x
CC(=O)N1CCc2cc(NC(=O)C3(C)CCN3CCc3ccccc3)ccc21 (centres undefined)	x	x	x	x	-0.2	x	x
Cc1cc(N/N=C/c2ccc(O)cc2)c2cccc(C)c2n1	-10.5	33.3	65.5*	-21.7	1.8	4.3	x
SMILES	tim10-1 inh	TIM10 inh	Mdm2-MdmX inh	tim23-1 inh	MPTP block	Mdm2 MdmX conf	Full FLuc ctr
COc1ccc2cc(C(=O)/C=C/c3cc(OC)c(OC)c(OC)c3)ccc2c1	19.9	28.4	74.6*	30.1	1.4	53.9*	78.1*
COc1ccc(-c2cc(C3CCN(Cc4ccc([N+](=O)[O-])cc4)CC3)[nH]n2)cc1	1.2	7.3	40.3	-2.5	0.8	x	x
Cc1cc(-c2nnc(SCC(=O)Nc3ccccc3C(F)(F)F)o2)c(C)n1-c1ccccc1	-0.6	0.7	75.5*	1.1	-1.7	76.9*	103.4*
COc1ccccc1CN(Cc1nc2ccccc2c(=O)[nH]1)S(=O)(=O)c1ccc2ccccc2c1	-0.1	3.6	71.7*	-0.7	2.9	14.2	x
CC(=O)N1CCC2(CC1)C/C(=N\NC(=S)Nc1ccc(C)cc1)c1cc(O)ccc1O2	13.9	16.8	74.7*	23.8	-0.8	40.0*	93.0*
CCC1Oc2ccccc2N(CC(=O)NCCN2CCc3ccccc3C2)C1=O (centres undefined)	-5.4	-6.6	-3.2	1.3	-1.0	x	x
CSc1nc(N)c(C(=O)N(c2ccccc2)c2ccccc2)s1	x	x	x	x	0.5	x	x
COc1ccc(-n2nc(C(=O)NCC(=O)Nc3ccccn3)c3ccccc3c2=O)cc1Cl	17.1	-15.9	88.1*	-8.2	0.0	17.0	x
COc1ccc(N2CCN(C(=O)c3ccc(NS(=O)(=O)c4ccc(F)cc4)cc3)CC2)cc1	9.0	-2.6	1.0	8.9	-1.8	x	x
O=C(NC1CCCC1)C(C1CC1)n1c(C2CC2)nc2ccccc21 (centres undefined)	x	x	x	x	6.9	x	x
O=C(Nc1ccc(Cl)cn1)c1ccc(-c2cc(Cl)ccc2Cl)o1	18.4	5.8	73.7*	-42.6	49.4	4.2	x
CCc1nc(N=C(N)N)nc2ccccc12	-13.7	-15.2	59.0*	-8.8	x	14.9	x
CC(C)N1CC(C(=O)Nc2ccc(Cl)cc2Cl)CC1=O (centres undefined)	x	x	x	x	0.2	x	x
CCN1CCN(c2c(Cl)cccc2NC(=O)c2ccc([N+](=O)[O-])o2)CC1	-21.5	-8.3	54.6*	1.1	-1.8	28.2	x

Screening results deposited in PubChem BioAssay by Sanford-Burnham Center for Chemical Genomics.
